Measured values as given in publication PMC11995724, “Antibiotic target discovery by integrated phenotypic and activity-based profiling of electrophilic fragments” (Cell chemical biology, 2025).
The whole screen tested about 3,200 compounds, of which about 110 (3.4%) showed an effect of 50% or more. This is one part of a sample in which strong results are shown more often than they occur.

tested on: T1, V. cholerae SAD30; parameters: species or system S. aureus MSSA476 (TSB) or V. cholerae SAD30 (LB); 384-well bacterial growth screen at 25 uM, OD600 relative to DMSO control; settings: relative growth, OD600, LB; 25 µM; inhibitor
T1 construct: SAD30

Row | Compound | % of control remaining
1 | CCC(=O)N1CCc2cc(C(=O)CCl)ccc21 [10-C22, 1-[5-(2-chloroacetyl)-2,3-dihydro-1H-indol-1-yl]propan-1-one] | 119.54%
2 | N#CC(=Cc1ccc(C#N)cc1)C(=O)Nc1cccc(Cl)c1Cl [8-J05, 2-cyano-3-(4-cyanophenyl)-N-(2,3-dichlorophenyl)prop-2-enamide] | 72.9436%
3 | C=CC(=O)N1CCC(C(=O)N[C@H]2CC[C@@H]2O)(c2ccccc2)CC1 (racemic) [3-G08, rac-N-[(1R,2R)-2-hydroxycyclobutyl]-4-phenyl-1-(prop-2-enoyl)piperidine-4-carboxamide] | 93.3248%
4 | O=C(CCl)N(Cc1ccc(Cl)cc1)C12CC3CC(CC(C3)C1)C2 [4-H07, N-(adamantan-1-yl)-2-chloro-N-[(4-chlorophenyl)methyl]acetamide] | 55.3806%
5 | Cc1nc2n(n1)CCN(C(=O)C(C)Cl)C2 (stereo not drawn) [5-A04, 2-chloro-1-{2-methyl-5H,6H,7H,8H-[1,2,4]triazolo[1,5-a]pyrazin-7-yl}propan-1-one] | 108.438%
6 | CC(Cl)C(=O)N1CCN(C(=O)Cc2cccc(Cl)c2)C(C)C1 (stereo not drawn) [7-E20, 2-chloro-1-{4-[2-(3-chlorophenyl)acetyl]-3-methylpiperazin-1-yl}propan-1-one] | 74.6737%
7 | CC(Cl)C(=O)Nc1ccc(Cc2nnc3ncccn23)cc1 (stereo not shown) [7-O22, 2-chloro-N-[4-({[1,2,4]triazolo[4,3-a]pyrimidin-3-yl}methyl)phenyl]propanamide] | 91.0623%
8 | COc1ccc(OC)c(C(C)NC(=O)CCl)c1 (stereo not shown) [4-M19, 2-chloro-N-[1-(2,5-dimethoxyphenyl)ethyl]acetamide] | 102.48%
9 | O=C(CCl)N1CC(S(=O)(=O)Nc2ccccc2)C1 [5-G10, 1-(2-chloroacetyl)-N-phenylazetidine-3-sulfonamide] | 71.283%
10 | CC(Cl)C(=O)Nc1c(Cl)cccc1Cl (stereo not drawn) [4-B16, 2-chloro-N-(2,6-dichlorophenyl)propanamide] | 102.653%
11 | CC(Cl)C(=O)NCCc1cn(C)nn1 (stereo not drawn) [7-A14, 2-chloro-N-[2-(1-methyl-1H-1,2,3-triazol-4-yl)ethyl]propanamide] | 82.7358%
12 | C=CC(=O)NCc1nc2ccccc2n1C1CC1 [2-N03, N-[(1-cyclopropyl-1H-1,3-benzodiazol-2-yl)methyl]prop-2-enamide] | 105.172%
13 | O=C1C=CC(=O)N1c1cccc(O)c1 [10-O07, 1-(3-hydroxyphenyl)-2,5-dihydro-1H-pyrrole-2,5-dione] | 26.4952%
14 | O=C(CCl)c1ccc(Oc2ccccc2)cc1 [10-G20, 2-chloro-1-(4-phenoxyphenyl)ethan-1-one] | 25.2484%
15 | C=CC(=O)N[C@H]1CCN(S(=O)(=O)c2ccccc2)C1 [3-P11, N-[(3S)-1-(benzenesulfonyl)pyrrolidin-3-yl]prop-2-enamide] | 106.205%
16 | O=C(CCl)Cc1ccc(Cl)c(Cl)c1 [10-E15, 1-chloro-3-(3,4-dichlorophenyl)propan-2-one] | 25.5601%

Row | Compound | % of control remaining
17 | Cc1cc(C(=O)CCl)c(C)c(C)c1C [10-I06, 2-chloro-1-(2,3,4,5-tetramethylphenyl)ethan-1-one] | 98.9675%
18 | COc1ccc(C=C(C#N)C(=O)Nc2ccc(Cl)c(Cl)c2)cc1 [8-C03, 2-cyano-N-(3,4-dichlorophenyl)-3-(4-methoxyphenyl)prop-2-enamide] | 89.395%
19 | O=C(CCl)NCCc1c(F)cccc1F [5-F20, 2-chloro-N-[2-(2,6-difluorophenyl)ethyl]acetamide] | 99.5272%
20 | Cc1ccccc1N1C(=O)CSC1=C(C#N)C(=O)N1CCCCC1 [8-B12, 2-[3-(2-methylphenyl)-4-oxo-1,3-thiazolidin-2-ylidene]-3-oxo-3-(piperidin-1-yl)propanenitrile] | 78.1101%
21 | NC(=O)Nc1ccc(C(=O)CCl)cc1 [10-J07, [4-(2-chloroacetyl)phenyl]urea] | 65.4588%
22 | C=CC(=O)NCc1cscn1 [1-I07, N-[(1,3-thiazol-4-yl)methyl]prop-2-enamide] | 90.1345%
23 | C=CC(=O)Nc1c(OC)nc(Cl)nc1OC [1-B14, N-(2-chloro-4,6-dimethoxypyrimidin-5-yl)prop-2-enamide] | 48.0864%
24 | O=C(CCl)c1sccc1Cl [10-K11, 2-chloro-1-(3-chlorothiophen-2-yl)ethan-1-one] | 0%
25 | O=C(CCl)NCCC1=CCCCC1 [4-H05, 2-chloro-N-[2-(cyclohex-1-en-1-yl)ethyl]acetamide] | 111.451%
26 | Cc1ccc(NC(=O)C2(CNC(=O)C(C)Cl)CCCC2)cc1C (stereo not drawn) [7-J13, 1-[(2-chloropropanamido)methyl]-N-(3,4-dimethylphenyl)cyclopentane-1-carboxamide] | 74.8059%
27 | C=CC(=O)N[C@H]1CCO[C@@H]1c1ccnn1C(C)C (racemic) [3-K05, rac-N-[(2R,3R)-2-[1-(propan-2-yl)-1H-pyrazol-5-yl]oxolan-3-yl]prop-2-enamide] | 98.7943%
28 | CCC(NC(=O)CCl)c1ccc(C)cc1 (stereo not shown) [4-K17, 2-chloro-N-[1-(4-methylphenyl)propyl]acetamide] | 97.3043%
29 | Cc1cc(C(=O)CCl)c(C)n1CCc1ccc(F)cc1 [10-G14, 2-chloro-1-{1-[2-(4-fluorophenyl)ethyl]-2,5-dimethyl-1H-pyrrol-3-yl}ethan-1-one] | 97.7206%
30 | CC(Cl)C(=O)NC(C)(C)c1ccc(F)cc1F (stereo not shown) [6-E21, 2-chloro-N-[2-(2,4-difluorophenyl)propan-2-yl]propanamide] | 92.9756%
31 | O=C(CCl)Cc1ccc(C(F)(F)F)cc1 [10-C19, 1-chloro-3-[4-(trifluoromethyl)phenyl]propan-2-one] | 79.6415%
